Screening results as filed in PubChem BioAssay.
Compounds with a hit are over-represented: about 3.2% of the library has one in this group of screens.
Tb PYK inh – T. brucei pyruvate kinase inhibition. Q57TT1. TbPYK enzyme, Kinase-Glo Plus ATP luminescence, 45 min. Potency, µM (doses to about 76.8 µM), for inactives: at the top dose activity, negative = inhibition, most hits filed as inhibitors. 410,000 tested, 0.12% active; further: nearly all actives have a fitted effect of over 50% in size
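Quantitative HTS: titrated library compounds versus trypanosomal pyruvate kinase in TEA buffer (pH 7.2) containing KCl, MgCl2, BSA and Tween-20. Reactions were initiated with ADP, 130 uM final. Kinase-Glo Plus luminescence was read after 45 min at RT.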
LmPK inh – inhibitors of Leishmania mexicana pyruvate kinase | Q27686 | purified LmPK, Kinase-Glo ATP luminescence, 1 h | Potency, µM (highest dose often 57.5 µM), without a hit: at the top dose activity change, negative = inhibition, most hits filed as inhibitors | 290,000 tested, 0.37% active | AID 1721
Target sequence (Q27686 whole entry, looked up): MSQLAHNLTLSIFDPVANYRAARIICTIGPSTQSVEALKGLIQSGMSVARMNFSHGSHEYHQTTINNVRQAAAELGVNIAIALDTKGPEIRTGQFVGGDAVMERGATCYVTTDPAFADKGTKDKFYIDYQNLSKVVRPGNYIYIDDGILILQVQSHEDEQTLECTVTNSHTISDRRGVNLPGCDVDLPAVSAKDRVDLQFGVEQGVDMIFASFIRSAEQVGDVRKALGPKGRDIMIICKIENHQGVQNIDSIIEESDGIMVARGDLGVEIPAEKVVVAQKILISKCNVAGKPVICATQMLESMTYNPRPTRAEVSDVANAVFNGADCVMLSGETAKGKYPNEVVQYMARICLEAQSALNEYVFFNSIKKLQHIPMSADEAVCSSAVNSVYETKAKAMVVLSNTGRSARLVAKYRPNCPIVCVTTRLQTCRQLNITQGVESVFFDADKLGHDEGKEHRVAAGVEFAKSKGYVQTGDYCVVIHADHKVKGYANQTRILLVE
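0.1 nM LmPK, 0.5 mM PEP, 0.1 mM ADP; 50 mM imidazole pH 7.2, 7 mM MgCl2, 50 mM KCl; 1 h RT. Kinase-Glo luminescence readout, normalized to no-enzyme (full inhibition) and uninhibited wells.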
AMA1-RON2 inh – disrupts binding of P. falciparum AMA1 to RON2 | AlphaScreen AMA1-biotinylated RON2 peptide binding | 360,000 tested, 0.2% active | Potency, µM (titrated, usually from 58.2 µM), without a hit: at the top dose activity change, negative = inhibition, most hits filed as inhibitors;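 further: 0% = vehicle wells and -100% = peptide control; nearly all actives have a fitted effect of over 45% in size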
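AMA1 (3D7) with his tag at 25 nM final met compounds first, then biotinylated RON2 peptide at 25 nM; detection used donor plus acceptor beads, 10 µg/mL apiece, read by AlphaScreen after 30 min at room temperature.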
RE007 growth inh – less growth of the S. pombe RE007 Vpr strain; 360,000 tested, 0.21% active; S. pombe RE007 Vpr strain, BacTiter-Glo ATP luminescence, 24 h; Potency, µM (titrated, usually from 92.2 µM), inactives show at the top dose activity change, negative = less growth, actives largely listed as inhibitors; active means well fitted falling curve with a large enough effect; inconclusive means small, poorly fitted or top-dose-only effect; inactive means no such curve, though single readings can be large or run the other way; further: nearly all actives have a fitted effect of over 50% in size
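Fission yeast strain RE007, carrying one chromosomally integrated HIV-1 vpr copy, was seeded at OD 0.01 in PMG+AL medium with 23 nL pinned compound. After 24 h at 30 °C and 99% humidity, viability was read by BacTiter-Glo luminescence.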
Sm TGR inh – inhibitors of Schistosoma mansoni thioredoxin glutathione reductase; Potency, µM (highest dose often 114 µM), without a hit: at the highest dose activity change, negative = inhibition, usual class: inhibitors; 360,000 tested, 3% active; purified TGR, DTNB reduction, TNB absorbance 405 nm; Q962Y6; further: nearly all actives have a fitted effect of over 60% in size
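First, TGR (20 nM dispensed) and NADPH were mixed with compound. Second, a 15 min room-temperature incubation followed. Third, further NADPH and then DTNB were added to start the reaction. Finally, TNB absorbance was monitored kinetically.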
* = called active by the depositor; [ ] = dose if it differs, or a comment. Unless noted, the call rests on the fitted dose curve; in most records, active means well fitted curve in the direction sought with a large enough effect; inconclusive means small, poorly fitted or top-dose-only effect, or another doubt; inactive means no such curve, though single readings can be large; an effect the other way counts as inactive or inconclusive. Unless noted, on the % scale 0 is the no-effect control and ±100 the full control effect; potency means the concentration at half of the fitted maximal effect.

Results for CCc1ccc(CNc2nc3nc(C)c(Cc4ccccc4)c(=O)n3[nH]2)cc1 ?
Tb PYK inh: 1.2%; Sm TGR inh: 2.5%

How did COc1ccc(CNC(=O)CCc2c(C)nn(-c3ccc(N4CCCC4)nn3)c2C)c(OC)c1 do in these assays?
Tb PYK inh: 0.5%; Sm TGR inh: 4.9%

Results for CCN(CC)S(=O)(=O)c1ccc2nc(CCl)[nH]c2c1 ?
Tb PYK inh: -3.5%; LmPK inh: 0.4%; AMA1-RON2 inh: 38.4%; RE007 growth inh: -1.5%; Sm TGR inh: 39.8µM*

What do the screens show for `NS(=O)(=O)c1ccc(NC(=O)/C=C/c2ccco2)cc1`?
Tb PYK inh: -1.9%; LmPK inh: 2.1%; AMA1-RON2 inh: -1.5%; RE007 growth inh: -10.5%; Sm TGR inh: 6.31µM*

Results for Cc1cccc(OCC(=O)N(Cc2ccc(C(C)(C)C)cc2)Cc2ccco2)c1 ?
Tb PYK inh: -0.3%; Sm TGR inh: 9.1%

Results for Cc1c(S(=O)(=O)c2ccccn2)c(N)n(Cc2cccc(Cl)c2)c1C ?
Tb PYK inh: 0.2%; LmPK inh: -1.4%; AMA1-RON2 inh: 3.5%; RE007 growth inh: -4.4%; Sm TGR inh: 2µM*

Results for Cn1cccc1/C=C1\CCc2ccccc2C1=O ?
Tb PYK inh: inconclusive; LmPK inh: inconclusive; AMA1-RON2 inh: 14.1µM*; RE007 growth inh: 35.5µM*; Sm TGR inh: 5.4%

What do the screens show for `O=C(CSc1nnc(-c2cccnc2)n1Cc1ccco1)c1ccc(Br)cc1`?
LmPK inh: 3.4%; AMA1-RON2 inh: -8.6%; RE007 growth inh: 22.9%[3.69 µM]; Sm TGR inh: inconclusive

Results for Cc1ccc(NC2=CC(=O)C(=O)c3ccccc32)cc1 ?
Tb PYK inh: 0.0%; LmPK inh: -17.2%; AMA1-RON2 inh: -19.3%; RE007 growth inh: inconclusive; Sm TGR inh: -24.6%

How did COc1cc(OC)c(OC)cc1CN1CCc2nc(N3CCN(c4ncccn4)CC3)ncc2C1 do in these assays?
Tb PYK inh: -10.9%; Sm TGR inh: 22.4µM*

What do the screens show for `CCOc1ccc(NC(=O)c2c(NCc3cccs3)sc3c2CCCCC3)cc1`?
Tb PYK inh: -17.3%; Sm TGR inh: 7.94µM*

How did CCOC(=O)c1ccc(N2C(=O)c3n[nH]c(C)c3C2c2ccccc2)cc1 (centres undefined) do in these assays?
Tb PYK inh: -4.4%; LmPK inh: 3.7%; AMA1-RON2 inh: 0.0%; RE007 growth inh: 9.5%; Sm TGR inh: 6.1%

What do the screens show for `S=c1[nH]nc(-c2cccnc2)n1/N=C/C=C/c1ccco1`?
Tb PYK inh: inconclusive; LmPK inh: 0.0%; AMA1-RON2 inh: 31.1%; RE007 growth inh: 0.0%

How did COC(=O)c1ccc(OC(=O)CS(=O)c2ccccc2[N+](=O)[O-])cc1 (centres undefined) do in these assays?
Tb PYK inh: 7.1%; LmPK inh: -4.3%; AMA1-RON2 inh: 3.0%; RE007 growth inh: -28.3%; Sm TGR inh: 22.4µM*

What do the screens show for `O=C(c1ccco1)N1CCN(C2CC(=O)N(c3ccc(C(F)(F)F)cc3)C2=O)CC1` (centres undefined)?
Tb PYK inh: 2.8%; LmPK inh: -1.2%; AMA1-RON2 inh: -24.2%; RE007 growth inh: inconclusive; Sm TGR inh: 50.1µM*

What do the screens show for `O=C1/C(=C/c2ccccn2)SC(=S)N1NS(=O)(=O)c1ccccc1`?
Tb PYK inh: -4.9%; LmPK inh: -0.2%; AMA1-RON2 inh: 2.9%; RE007 growth inh: 8.1%; Sm TGR inh: 44.7µM*

What do the screens show for `Cc1ccc(NC(=O)C(NS(=O)(=O)c2ccc3c(c2)CCC(=O)N3)c2ccccc2)cc1C` (centres undefined)?
Tb PYK inh: 0.5%; Sm TGR inh: -20.1%

How did COc1cccc(-n2nc(C(N)=O)c(O)cc2=O)c1 do in these assays?
Tb PYK inh: 2.8%; LmPK inh: -0.2%; AMA1-RON2 inh: 1.4%; RE007 growth inh: 2.8%; Sm TGR inh: 5.6%

Results for CNC(=S)Nc1ccc2nc(C)c(C)nc2c1 ?
Tb PYK inh: -7.5%; LmPK inh: 5.7%; AMA1-RON2 inh: -11.8%; RE007 growth inh: 5.0%; Sm TGR inh: 31.6µM*

What do the screens show for `Clc1ccc(C2Nc3cccc4cccc(c34)N2)cc1Cl`?
Tb PYK inh: -10.8%; LmPK inh: -0.2%; AMA1-RON2 inh: 1.5%; RE007 growth inh: -6.6%; Sm TGR inh: 14.1µM*

What do the screens show for `O=C1NCCN(Cc2c(F)cccc2Cl)C1CC(=O)N1CCCCO1` (centres undefined)?
Tb PYK inh: 11.0%; LmPK inh: 8.1%; AMA1-RON2 inh: -8.6%; RE007 growth inh: 4.6%; Sm TGR inh: -15.7%

What do the screens show for `Oc1ccc(/C(Cc2ccc3ccccc3n2)=N\Nc2ccccc2)c(O)c1`?
Tb PYK inh: 0.6%; LmPK inh: -0.1%; AMA1-RON2 inh: -1.2%; RE007 growth inh: 81.3%; Sm TGR inh: 25.1µM*

How did O=C(NN=Cc1ccc2c(c1)OCO2)c1ccccc1 do in these assays?
Tb PYK inh: 3.8%; AMA1-RON2 inh: 65.1%; RE007 growth inh: 10.4%

What do the screens show for `CCCCS(=O)(=O)N1C2=NC(C(=O)OC)=C(C(=O)OC)[C@@H]3N(C)c4ccccc4[C@]23C[C@H]1C(=O)OC`?
LmPK inh: 3.6%[11.5 µM]

How did CCCSc1ccccc1C(=O)N1CCN(C(=O)c2ccco2)CC1 do in these assays?
Tb PYK inh: -0.8%; LmPK inh: -6.9%; AMA1-RON2 inh: 23.0%; RE007 growth inh: 8.5%; Sm TGR inh: -18.2%

Results for O=C(CCC1N=C2c3ccccc3N=C(SCc3ccccc3F)N2C1=O)NCc1ccccc1 (centres undefined) ?
Tb PYK inh: -0.5%; Sm TGR inh: -1.6%

How did CCOC(=O)C1=C(O)/C(=C\c2cc(C)n(-c3ccc(F)cc3)c2C)N=C1C do in these assays?
Tb PYK inh: -5.2%; LmPK inh: -3.4%; AMA1-RON2 inh: 4.3%; RE007 growth inh: 16.3%; Sm TGR inh: 14.1µM*

How did COc1ccc(OC)c(N2C(N)=C(C#N)C(c3ccc(OC)c(O)c3)C3=C2CC(C)(C)CC3=O)c1 (centres undefined) do in these assays?
Tb PYK inh: -11.0%; LmPK inh: 1.0%; AMA1-RON2 inh: -4.2%; RE007 growth inh: -13.8%; Sm TGR inh: 19.1%
